High-throughput results as filed in PubChem.
ATXN2 expr inh = ATXN2 expression inhibition; HEK-293 ATXN2-luciferase reporter, luminescence, 24 h; Potency, µM (highest dose often 57 µM), hits mostly inhibitors; 0.72% of 360,000 active; AID 1745845; further: nearly all actives have a fitted effect of over 55% in size
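qHTS (up to 57 uM final) was run with 24 h compound exposure of reporter cells at 37 °C. Each well was multiplexed: SteadyGlo luminescence measured ATXN2-luciferase expression after a fluorogenic Gly-Phe-AFC viability readout (25 uM final).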
TGFb inhibitor = blocks TGF-b signaling. HepG2 CAGA-GFP TGF-b/SMAD3 reporter, GFP fluorescence, 18 h; TGF-beta stimulated, 500 pg/mL final. Potency, µM (highest dose often 46.1 µM), usual class: inhibitors. 1.2% of 410,000 active; further: nearly all actives have a fitted effect of over 65% in size
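TGF-beta reporter screen: HEPG2 CAGA-GFP, 1% FBS, 500 pg/mL TGF-beta final, 18 h; per-cell GFP summed per well; curves fitted and categorized by class.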
S2 tox = reduces viability in counter-screen for ATXN expression inhibitors; 0.49% of 400,000 active; Potency, µM (top dose mostly 56.7 µM), actives largely listed as cytotoxic; S2 cells (HEK-293 line with an ATXN2-luciferase reporter) viability, CellTiter-Fluor protease fluorescence, 24 h; further: nearly all actives have a fitted effect of over 40% in size
A549 tox = A549 cytotoxicity, counter-screen for Nrf2 inhibitors | A549 ARE-Fluc cells, CellTiter-Fluor viability, 18-24 h | Potency, µM (series often up to 46 µM), actives largely listed as inhibitors | 0.16% of 390,000 active
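A549 ARE_Fluc cells in 5% FBS OPTI-MEM were exposed to compounds in concentration-response for 18-24 h at 37 deg C. Viability was read by CellTiter-Fluor fluorescence (Ex 405/Em 525) after 30 min, before the luciferase read.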
Nrf2 inh = Nrf2 pathway inhibition; A549 ARE-Fluc reporter, luciferase luminescence, 18-24 h; Potency, µM (titrated, usually from 46 µM), hits mostly inhibitors; 2.1% of 360,000 active; further: nearly all actives have a fitted effect of over 60% in size
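A549 ARE_Fluc cells, 5000/well, 5% FBS OPTI-MEM; compounds in dose-response, 18-24 h at 37 °C/5% CO2; CellTiter-Fluor viability read (Ex 405/Em 525), then BugLite luciferase luminescence = Nrf2 activity.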
HepG2 tox = HepG2 cytotoxicity, counter-screen for TGF-b inhibitors. AID 588856. HepG2 CAGA-GFP viability, ATP luminescence, 18 h. 0.76% of 410,000 active. Potency, µM (top dose mostly 46.1 µM), usual class: cytotoxic
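CellTiter-Glo luminescence gave cytotoxicity after 18 hours at 37 degrees C. The cells were HepG2 CAGA-GFP in 1% FBS DMEM, stimulated with 500 pg/mL TGF-beta after compound addition. %Activity was normalised to no-cell wells (complete cell-killing) and DMSO (no toxicity), and curves were fitted and classified.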
A number is an active result; ! = not active in a repeat; [ ] = dose if it differs, or a comment. An excerpt weighted towards active compounds, which were near 3.8% of everything screened. The call rests on the fitted dose curve; in most records, active means well fitted curve in the direction sought with a large enough effect; inconclusive means small, poorly fitted or top-dose-only effect, or another doubt; inactive means no such curve, though single readings can be large; an effect the other way counts as inactive or inconclusive.

Screening C=CCn1c(=O)/c(=C/c2ccc(O)cc2)s/c1=C(/C#N)c1nnc2n1CCCCC2 returned ATXN2 expr inh inactive, TGFb inhibitor inactive, S2 tox inactive, A549 tox inconclusive, Nrf2 inh inconclusive and HepG2 tox inactive.
For CCOC(=O)/C(=C\c1cccc(O)c1)c1nc2sc(C)c(C)c2c(=O)[nH]1 the results were ATXN2 expr inh 15.8µM, TGFb inhibitor inconclusive, S2 tox inconclusive, A549 tox inactive, Nrf2 inh inconclusive and HepG2 tox inactive.
For COc1ccc(NC(=O)c2cc3c(Cl)nc4ccccc4c3s2)cc1OC the results were ATXN2 expr inh inconclusive, TGFb inhibitor inactive, A549 tox inactive, Nrf2 inh 10µM and HepG2 tox inactive.
For Clc1ccc2c(c1)C(N1CCNCC1)Cc1ccccc1S2 (stereo unspecified) the results were ATXN2 expr inh inconclusive, TGFb inhibitor inconclusive, S2 tox 32µM, A549 tox inconclusive, Nrf2 inh inactive and HepG2 tox 14µM.
`CC(=O)N/N=C/c1ccc(OCCOc2ccc(Br)cc2)cc1` gave ATXN2 expr inh inactive, TGFb inhibitor inconclusive, S2 tox inactive, A549 tox inactive, Nrf2 inh inactive and HepG2 tox inactive.
CCOC(=O)c1nnc(-c2ccccc2)nc1Sc1c(Cl)cccc1Cl was read as ATXN2 expr inh inconclusive, TGFb inhibitor 10µM, S2 tox inconclusive, A549 tox inactive and HepG2 tox inactive.
CCN(CC)C(=O)c1cnn(-c2ccccc2)c1NC(=O)c1ccco1 was read as ATXN2 expr inh inactive, TGFb inhibitor inactive, S2 tox inactive, A549 tox inactive, Nrf2 inh inactive and HepG2 tox inactive.
`O=C(COc1ccc(Cl)cc1Cl)N/N=C/CCc1ccccc1` gave ATXN2 expr inh inactive, TGFb inhibitor inactive, S2 tox inactive, A549 tox inactive, Nrf2 inh inactive and HepG2 tox inactive.
For CC(=O)c1c(C)[nH]c(C(=O)CSc2nnc(-c3ccccc3)o2)c1C the results were ATXN2 expr inh inactive, TGFb inhibitor inactive, S2 tox inactive, A549 tox inactive, Nrf2 inh 21µM and HepG2 tox inactive.
For Cn1c(N/N=C/c2c[nH]c3ccccc23)nc2ccccc21 the results were ATXN2 expr inh inactive, TGFb inhibitor inconclusive, S2 tox inconclusive, A549 tox inactive, Nrf2 inh inactive and HepG2 tox inactive.
Screening O=C(CN1C(=O)c2ccccc2S1(=O)=O)c1ccc(OC(F)F)cc1 returned ATXN2 expr inh 2µM, TGFb inhibitor inactive, S2 tox inactive, A549 tox inactive, Nrf2 inh inconclusive and HepG2 tox inactive.
For O=C(CCl)NC(Cc1ccccc1)C(=O)OCC(=O)c1ccc(-c2ccccc2)cc1 (stereo unspecified) the results were ATXN2 expr inh inactive, TGFb inhibitor inconclusive, S2 tox 15µM, A549 tox inactive, Nrf2 inh inactive and HepG2 tox inactive.
CC1(c2nnnn2-c2ccc3c(c2)OCCO3)CCC(=O)N1C1CC1 (stereo unspecified) was read as ATXN2 expr inh inactive and S2 tox inactive.
CCOP(=O)(OCC)C(C)(C)NC(=O)Nc1ccc(Cl)c(Cl)c1 was read as ATXN2 expr inh inactive, TGFb inhibitor inactive, S2 tox inactive, A549 tox inactive, Nrf2 inh 23.1µM and HepG2 tox inactive.
`CCCSCCCNC(=O)C1CCCN(C(=O)c2cnn(-c3ccccc3)c2-n2cccc2)C1` (stereo unspecified) gave ATXN2 expr inh inactive, TGFb inhibitor 16µM, S2 tox inactive, A549 tox inactive, Nrf2 inh inconclusive and HepG2 tox inactive.
OC(COc1ccc(Br)cc1)CN1CCOCC1 (stereo unspecified) was read as ATXN2 expr inh inactive, TGFb inhibitor inactive, S2 tox inactive, A549 tox inactive, Nrf2 inh inactive and HepG2 tox 2.8µM.
COc1cccc(/C=N/Nc2ncnc(N)c2[N+](=O)[O-])c1OC was read as ATXN2 expr inh 8.9µM, TGFb inhibitor inactive, S2 tox inactive, A549 tox inactive, Nrf2 inh inconclusive and HepG2 tox inactive.
For COc1ccccc1NC(=O)CSc1nnc(NC(=O)Nc2ccc(C)cc2)s1 the results were TGFb inhibitor 5.6µM, A549 tox inconclusive and HepG2 tox inactive.
For CNC(=O)c1cc(Oc2ccc(NC(=O)Nc3ccc(Cl)c(C(F)(F)F)c3)c(F)c2)ccn1 the results were ATXN2 expr inh 19µM.
`COc1ccc(NC(=O)CCc2c(C)nc3cc(-c4cccc(F)c4)nn3c2C)cc1Cl` gave ATXN2 expr inh inactive, TGFb inhibitor inconclusive, S2 tox inactive, A549 tox inactive, Nrf2 inh inconclusive and HepG2 tox inactive.
Cc1cc(C(=O)NCCc2ccc(Cl)cc2)c2ccccc2n1 was read as ATXN2 expr inh inactive, TGFb inhibitor inactive, S2 tox inactive, A549 tox inactive, Nrf2 inh inactive and HepG2 tox inactive.
For CCOc1ccc(NC(=O)COc2ccc(S(=O)(=O)NC3CCCCC3)cc2)cc1 the results were ATXN2 expr inh inactive, TGFb inhibitor inactive, S2 tox inactive, A549 tox inactive, Nrf2 inh inconclusive and HepG2 tox inactive.
For COc1ccc2c(c1)c(C1=C(c3c[nH]c4ccccc34)C(=O)NC1=O)cn2CCCN(C)C the results were ATXN2 expr inh 22µM.
O=C(NNC(=O)C1CCC1)c1ccc(F)cc1 was read as TGFb inhibitor inactive, S2 tox inactive and HepG2 tox inactive.
`COc1cccc(NC(=O)c2oc3ccccc3c2NC(=O)C(C)(C)C)c1` gave ATXN2 expr inh inactive, TGFb inhibitor inactive, S2 tox inactive, A549 tox inactive[1.84 µM], Nrf2 inh 9.2µM and HepG2 tox inactive.
`CN1CC[C@H](c2c(O)cc(O)c3c(=O)cc(-c4ccccc4Cl)oc23)[C@@H](O)C1` gave TGFb inhibitor 0.22µM, A549 tox inactive, Nrf2 inh inconclusive and HepG2 tox inactive.
CC(C)CCCCCCNC(=S)Nc1ccc(S(=O)(=O)N2CCOCC2)cc1 was read as ATXN2 expr inh inconclusive, TGFb inhibitor 20µM, S2 tox inconclusive, A549 tox inconclusive, Nrf2 inh inconclusive and HepG2 tox inactive.
